Common to all, as to experiment: Cytotoxic Profiling of Annotated Libraries Using Quantitative High-Throughput Screening (AID 1296008); also: nearly all actives have a fitted effect of over 60% in size
Conditions in all cases: Five cell lines viability, CellTiter-Glo ATP luminescence, 48-72 h; max response: active compounds read low

One test relates to CRL-7250. In short, it runs like this:
(§1)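 Compounds were pin-transferred onto cells and incubated 48 or 72 hr at 37 degree Celsius, 95% humidity. CellTiter-Glo was added, plates sat 10 min at room temperature, then ATP-coupled luminescence was imaged as the viability read-out.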

The next test deals with HEK293. Put shortly: as §1
In another test the test system is KB-3-1. In short, it runs like this:
as §1

Another test has as its system NIH3T3. In short, it runs like this:
as §1

Structures are written as SMILES. Inconclusive results are not listed. A number with no mark means an inactive call. Activity calls are given as the source filed them. Calls follow the shape of the dose curve; as a rule, active = well fitted inhibition curve with a large enough effect; inconclusive = small, poorly fitted or top-dose-only effect; inactive = flat fitted curve, though single readings scatter. Where a SMILES comes first, the peptide text is derived from it. [ ]: non-standard residue; d: D form. ξ: configuration not given here. ξLac(3-iPr) = CC(C)CC(O)C(=O)O; NMeV = CN[CH](C(=O)O)C(C)C; βAla = NCCC(=O)O
% is scaled to controls: 0 for no effect and ±100 for the full control effect; potency is read from the fitted curve at half-maximal effect.

`Nc1nc2c(c(=O)[nH]1)C[C@@H](CCc1ccc(C(=O)N[C@@H](CCC(=O)O)C(=O)O)cc1)CN2`: the Potency in the test with CRL-7250 was 0.116 µM (active); in the test on HEK293 it was 0.206 µM (active); in the test with KB-3-1 it was 0.058 µM (active); in the test with NIH3T3 it was 0.103 µM (active).
With `Cc1cc(O)c(-c2ccc([C@@H](C)CN(C)C)cc2)c2c1[nH]c(=O)c1sccc12`, the Potency was 0.116 µM (active) in the test with CRL-7250, 0.0259 µM (active) in the test with HEK293, 0.0461 µM (active) with KB-3-1 and 0.231 µM (active) in the test with NIH3T3.
As for `CNC(=O)c1cccc(-c2ccc3c(N4CCOC[C@@H]4C)nc(N4CCOC[C@@H]4C)nc3n2)c1`, the Potency with CRL-7250 is 0.58 µM (active); in the test with HEK293, 0.366 µM (active); with KB-3-1, 0.326 µM (active); in the test on NIH3T3, 1.3 µM (active).
`CC1(C)[C@@H](O)CC[C@]2(C)[C@H]3CC=C4[C@@H]5C[C@](C)(C(=O)O)CC[C@]5(C)CC[C@@]4(C)[C@]3(C)CC[C@@H]12`: the max response was -5.83% in the test with CRL-7250, 2.45% in the test with HEK293, 8.76% with KB-3-1 and 0.034% in the test with NIH3T3.
Regarding `CC(C)C[C@H](CC(=O)NO)C(=O)N[C@H](C(=O)N[C@@H](C)C(=O)NCCN)C(C)(C)C`, the call in the test on CRL-7250, in the test on KB-3-1 and in the test with NIH3T3 was inactive. Further, in the test on HEK293, the max response was -1.44%.
As for `COC(=O)CC1CC(c2ccc(O)cc2)=NO1` (stereo not given), the max response with CRL-7250 was -3.02%; in the test on HEK293 it was 0.726%; in the test with KB-3-1, -14.5%; in the test with NIH3T3 it was -0.902%.
In the same order, the values of `COc1cc(O)cc(C)c1C(=O)OC1C(CO)OC(OC2C(O)C(O)C(O)C(O)C2O)C(O)C1O` (stereo not given) are -0.0302%, 4.85%, 2.63% and -8.82%.
`O=C1CCC(=O)N(O)CCCCCNC(=O)CCC(=O)N(O)CCOCCNC(=O)CCC(=O)N(O)CCCCCN1`: the max response is -5.63% with CRL-7250 and 1.01% in the test on HEK293. Moreover, the molecule was called inactive in the test on KB-3-1 and in the test on NIH3T3.
For `CNS(=O)(=O)CC1CCC(N(C)c2ncnc3[nH]ccc23)CC1` (stereo not given), the max response with CRL-7250 is 2.42%; with HEK293, -8.69%; with KB-3-1 it was -6.06%; in the test on NIH3T3, -10.7%.
Regarding `CC1OC2OC(=O)C3(C)CC4=C(CO)C5=C(CC(=O)C4(C)C(C1=O)C23)C(C)(C)OC(=O)C5` (stereo not given), the max response in the test with CRL-7250 is -28.4%; with HEK293 it was -12.2%; with KB-3-1 it was 2.12%; in the test on NIH3T3, -2.31%.
With `CC(C)CC1OC(=O)C2CCCN2C(=O)CCNC(=O)C(Cc2ccccc2)NC(=O)C(C(C)C)N(C)C(=O)C(C(C)C)N(C)C1=O` (stereo not given) (cyclo([ξLac(3-iPr)][NMeV][NMeV]F[βAla]P); configuration not given here), the max response in the test with CRL-7250 is 2.18%; with HEK293, 4%; with KB-3-1 it was 3.73%; in the test with NIH3T3, 0.588%.
For the molecule `CC1(C)CC2C=C(C(=O)O)C3COC(=O)C(O)(CO)C23C1` (stereo not given), the max response with CRL-7250 was -19.1%; in the test on HEK293, 4.03%; in the test on NIH3T3 it was -0.118%. The molecule was classed as inactive in the test on KB-3-1.
For the molecule `Cc1[nH]c2ccccc2c1CCNC(=O)c1ccccc1F`, the max response is -5.45% with CRL-7250, 2.26% in the test on HEK293, 3.4% in the test on KB-3-1 and 2.05% with NIH3T3.
In the same order, the values of `COc1c2ccoc2cc2oc(CO[C@@H]3O[C@H](CO)[C@@H](O)[C@H](O)[C@H]3O)cc(=O)c12` are -0.0339%, 1.44%, -1.43% and -8.92%.
As for `CCN1CCN(Cc2ccc(NC(=O)Nc3ccc(Oc4cc(NC)ncn4)cc3)cc2C(F)(F)F)CC1`, the results for the Potency with CRL-7250 and in the test with KB-3-1 were 25.9 µM (active) and 6.51 µM (active), respectively. Also, the max response was -109% with HEK293 and -75.2% in the test on NIH3T3.
`NC(=O)[C@H](O[C@@H]1O[C@H](CO)[C@@H](O)[C@H](O)[C@H]1O)c1ccccc1`: the outcome in the test with CRL-7250 and in the test with KB-3-1 was inactive. Besides, the max response in the test with HEK293 is -3.01%; in the test with NIH3T3, 4.94%.
On to `C=CC1C(OC2OC(CO)C(O)C(O)C2O)OC=C2C(=O)N3C(C(=O)O)Cc4c([nH]c5ccccc45)C3CC21` (stereo not given), for which the result in the test on CRL-7250 was inactive. Further, the figures for the max response in the test with HEK293, with KB-3-1 and with NIH3T3 were 0.732%, 6.21% and -3.8%, respectively.
For the molecule `CC(=O)O[C@@H]1C[C@H](O)[C@@]23CO[C@H](O)[C@]1(C)C2C[C@@H](O)[C@]1(C)C3C(=O)[C@H](OC(C)=O)[C@@]2(C)[C@H](c3ccoc3)C[C@H]3O[C@]321` (stereo not given in full), the Potency in the test with CRL-7250 is 0.485 µM (active); with HEK293 it was 0.343 µM (active); in the test with KB-3-1, 0.137 µM (active); with NIH3T3 it was 0.432 µM (active).
In the case of `CC(C)/C=C1\NC(=O)C(C(C)C)n2c1nc1c(c2=O)C=CC=CO1` (stereo not given), the max response in the test with CRL-7250 was -11.8%; with HEK293 it was 2.88%; in the test with KB-3-1 it was 4.42%. Moreover, the molecule was called inactive in the test on NIH3T3.
Turning to `Nc1ncnc2c([C@@H]3N[C@H](CO)[C@@H](O)[C@H]3O)c[nH]c12`, the max response was -1.11% in the test on CRL-7250, 1.17% with HEK293, 5.62% in the test on KB-3-1 and -4.07% in the test on NIH3T3.
